Pf growth 96h = inhibits malaria parasite growth, 96 h | Potency, µM (series often up to 28.7 µM), for the others: at the top dose activity change, negative = inhibition, most hits filed as inhibitors | 320,000 compounds, 6.9% hits | P. falciparum luciferase reporter growth, 96 h; further: on the % scale 0 is the no-effect control and ±100 the full control effect
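Plates of compound plus infected erythrocytes (2% hematocrit, 0.05% parasitemia final) incubate 96 hours, 37 C, 5% CO2. Detection reagent added; reduced luminescence from the parasites' luciferase reporter flags inhibition.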
Pf growth 48h = inhibits P. falciparum growth in the first generation, 48 h; P. falciparum luciferase growth in erythrocytes, 48 h; Potency, µM (top dose mostly 28.7 µM), for the others: at the highest dose activity change, negative = inhibition, hits mostly inhibitors; 310,000 compounds, 5.9% hits; further: on the % scale 0 is the no-effect control and ±100 the full control effect
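Firefly luciferase activity from engineered P. falciparum reports growth; inhibitors lower the luminescent signal. Cultures contained 2% hematocrit erythrocytes at 0.1% final parasitemia.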
SARS PLP yeast = inhibitors of SARS-CoV papain-like protease in yeast. S. cerevisiae expressing SARS-CoV PLpro, growth rescue. Potency, µM (doses to about 32.9 µM), for the others: at the highest dose activity, positive = growth rescue, usual class: activators. 330,000 compounds, 0.19% hits. AID 485353; calls by dose curve; further: 0% is about no effect; nearly all actives have a fitted effect of over 55% in size
NS1 inh = influenza NS1 inhibition; AID 2326; Potency, µM (doses to about 46.1 µM), inactives show at the highest dose activity, positive = more growth; 270,000 compounds, 0.4% hits; calls by dose curve; further: actives are rising curves; nearly all actives have a fitted effect of over 50% in size
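OD600 was taken as the measure of yeast growth restored by compound in an NS1-expressing S. cerevisiae strain. Cells had been washed out of glucose medium and diluted 1:100 into galactose -URA medium, pH 6.0.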
HCV inhibitor = HCV inhibition; AID 651820; Potency, µM (series often up to 41.8 µM), for inactives: at the highest dose activity change, negative = inhibition, actives largely listed as inhibitors; Huh7.5.1 HCVcc-Cre infection, luciferase reporter, 44 h; 340,000 compounds, 3.4% hits; further: on the % scale 0 is the no-effect control and ±100 the full control effect
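Infectious HCV cell culture screen: compound-treated cells (1,000/well, pre-plated 4 h) are infected with HCVcc-Cre at roughly 0.5 moi and grown 44 h. Infection is quantified by luciferase signal after 15 min substrate incubation at room temperature.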
AMA1 RON2 block = inhibitors of Plasmodium falciparum AMA1-RON2 interaction | 360,000 compounds, 0.2% hits | AlphaScreen AMA1-biotinylated RON2 peptide binding | Potency, µM (top dose mostly 58.2 µM), for the others: top-dose activity change, negative = inhibition, hits mostly inhibitors;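 further: 0% = vehicle wells and -100% = peptide control; nearly all actives have a fitted effect of over 45% in size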
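AMA1 (3D7) with his tag at 25 nM final met compounds first, then biotinylated RON2 peptide at 25 nM; detection used donor plus acceptor beads, 10 µg/mL apiece, read by AlphaScreen after 30 min at room temperature.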
* hit, by the source's call; u = inconclusive; x = no result shown; ! = not active in a repeat; [ ] = remark or other dose. Most compounds without a hit are left out; they make up all but 12% or so of the library. Unless noted, the call rests on the fitted dose curve; in most records, active means well fitted curve in the direction sought with a large enough effect; inconclusive means small, poorly fitted or top-dose-only effect, or another doubt; inactive means no such curve, though single readings can be large; an effect the other way counts as inactive or inconclusive. Potency means the concentration at half of the fitted maximal effect.

SMILES	Pf growth 96h	Pf growth 48h	SARS PLP yeast	NS1 inh	HCV inhibitor	AMA1 RON2 block
COc1ccccc1-n1cc(-c2ccccc2)[nH]c1=S	16%	u	1%	-7%	-15%	80%
CCOC(=O)c1nnsc1NC(=O)Nc1ccc(OC)cc1	27%	4.1µM*	2%	x	-10%	-10%
COc1ccc2c(c1)CCC1C2=NN(/C(C)=C/C(C)=O)C1c1cccc(F)c1 (stereo not drawn)	-17%	-13%	-2%	-6%	11µM*	21%
O=C(O)C1CCC(=O)N1Cc1ccccc1Cl (stereo not drawn)	10µM*	1%	-1%	2%	3%	-1%
COC(=O)/C=c1/s/c(=C(\C#N)C(=O)NCc2ccco2)n(-c2ccccc2)c1=O	6.6µM*	-11%	1%	21%	2%	13%
COc1ccc(/C=N/NC(=O)CCSc2nc3ccccc3s2)cc1	-9%	-1%	-21%	1%	3.5µM*	29%
CC(C)CCN1CCN(CC(c2ccccc2)c2ccccc2)CC1CCO (stereo not drawn)	u	3.7µM*	-1%	4%	u	-9%
C/C(=N\NC(=O)Cc1ccc(Cl)cc1)c1ccccc1O	-89%	u	-3%	-16%	u	70%
O=C(C[n+]1cccc(CNC(=O)c2ccc(OC(F)F)cc2)c1)Nc1ccc(F)cc1	0.74µM*	8.3µM*	-8%	-2%	16%	-4%
O=C(CN1CCCCC1)N1N=C(c2cccs2)CC1c1cccs1 (stereo not drawn)	u	-12%	0%	0%	-7%	0%
CCOC(=O)c1[nH]c2ccccc2c1NC(=O)c1ccc(S(=O)(=O)N2CCOCC2)cc1	15µM*	u	6%	20%	4%[8.37 µM]	-2%
COc1ccc(/C=c2\s/c(=C(/C#N)C(=O)NCc3ccco3)n(-c3ccccc3)c2=O)cc1	30%	0%	-14%	18%	-22%	4%
COc1ccc(NC(=O)CN(C)C(=O)C2(c3ccccc3)CCCC2)cc1	x	x	-4%	x	u	-3%
COc1ccccc1N1CCN(C(=O)C(C)N(c2ccc(C)c(C)c2)S(C)(=O)=O)CC1 (stereo not drawn)	12µM*	u	0%	-13%	u	-3%
Cc1ccc2nc(SCC(=O)Nc3cc(C)on3)nc(=O)n2c1	6%	u	1%	x	-1%	10%
Cc1ccc(OCCNC(=O)CCNC(=O)c2ccc(Cl)cc2)cc1	38%	5%	-2%	x	14%	7%
C=CCNC(=O)CSc1nc2cc(C(=O)OCC)ccc2n1CC	10µM*	x	2%	0%	-17%	-6%
O=c1oc2ccccc2c2c1cnc1ccccc12	x	x	-5%	x	8%	-6%
COc1ccc(C(C#N)=C2C=CC(=NO)C=C2)cc1	u	u	-21%	-92%	u	16µM*
CC(=O)N(Cc1ccccc1C)c1cccc(C)c1C	u	u	0%	-3%	0%	-1%
NS(=O)(=O)c1ccc(CNC(=S)NC2CC2)cc1	2.1µM*	28%	0%	4%	6%	-16%
O=C(c1cc(-c2ccncc2)nc2ccccc12)N1CCN(c2ccccn2)CC1	1%	-26%	10%	-22%	-11%	1%
O=c1c2ccccc2sc2nc(C3CCCCC3)n(Cc3ccco3)c(=O)c12	6.6µM*	1.7µM*	-4%	-45%	-5%	-13%
Cc1cc(C(=O)NNS(=O)(=O)c2ccc(C(C)(C)C)cc2)nn1C(C)(C)C	-92%	10µM*	1%	4%	11%	-6%
CC(O)CNCCOc1ccccc1OCc1ccccc1 (stereo not drawn)	46%	-16%	0%	-2%	-9%	-16%
SMILES	Pf growth 96h	Pf growth 48h	SARS PLP yeast	NS1 inh	HCV inhibitor	AMA1 RON2 block
COC(=O)CNC(=O)c1cc(-c2ccncc2)nc2c(C)c(Cl)ccc12	-55%	u	-3%	-5%	u	-16%
CCc1ccc2c(CC(=O)NNC(=O)c3ccncc3)coc2c1	u	-8%	-5%	x	16%	91%
Cn1c(CN2CCCC2)nc2cc(NC(=O)COc3ccc([N+](=O)[O-])cc3)ccc21	u	13µM*	-35%	5%	-24%	3%
O=Nc1c(O)n(Cc2ccc(Cl)cc2)c2ccccc12	u	13µM*	-27%	-86%	-9%	-18%
COc1ccc(OC2CCN(S(=O)(=O)c3ccc(F)cc3)CC2)cc1	-19%	-20%	-2%	-7%	17%	0%
O=C(CSc1nc2ccccc2s1)Nc1nccs1	100%	14%	0%	-7%	15%	1%
CCOC(=O)C1=C(COC(=O)/C=C/c2ccc(O)c(OC)c2)NC(=O)NC1C (stereo not drawn)	14%	u	16%	x	-28%	-10%
Cc1cc(S(=O)(=O)NCC(c2ccc3c(c2)OCO3)N2CCOCC2)ccc1F (stereo not drawn)	15µM*	u	-9%	x	3%	-5%
Cc1ccc(-c2nnc(N3CCN(C(=O)CN4CCOCC4)CC3)c3ccccc23)cc1	22%	u	5%	-12%	10µM*!	-4%
CCCCN(C)CCCNC(=O)c1cc(=O)[nH]c2ccc(S(=O)(=O)N3CCCCC3C)cc12 (stereo not drawn)	38%	-4%	1%	x	12%	-1%
Cc1ccc(C(=O)Nc2cccc(C(=O)NC3CCCCC3)c2)cc1	x	x	x	x	u	10%
CCOC(=O)Cc1nnc(Nc2ccc(C(=O)NC)cc2)c2ccccc12	1%	-8%	0%	4%	-9%	-11%
CN(C)C(=O)CSc1nnc(-c2cccnc2)n1-c1ccccc1	u	x	0%	u	11%	8%
CC(C)OCCCNC(=O)C1CCN(S(=O)(=O)N2CCCC2)CC1	u	-5%	1%	x	2%	-4%
Clc1ccc(OCCSc2nnnn2C2CCCCC2)cc1	x	19%	12%	-5%	14%	89%
Cc1cccc(N=Nc2ccc(N(C)C)cc2)c1	148%	208%	0%	-8%	-3%	16µM*
CCC12CN(S(=O)(=O)c3ccc(C)cc3)CC(CC)(CN(S(=O)(=O)c3ccc(C)cc3)C1)C2=O	2.3µM*	x	1%	8%	-12%	-1%
CCOc1ccccc1-c1cc(C(=O)N/N=C/c2ccc(O)c(OC)c2)c2ccccc2n1	-7%	u	u	u	-4%	2%
Cc1ccc(S(=O)(=O)NN=CC2(c3ccccc3)CC2)cc1	x	x	x	x	x	6%
N#Cc1ccc(OC(=O)C2CCN(C3=NS(=O)(=O)c4ccccc43)CC2)cc1	-9%	-7%	1%	x	8%	3%
